This passage reports Potency and outcome results from PubChem BioAssay (Tox21).

The target of test [1] is Aryl hydrocarbon receptor (Homo sapiens) (UniProt P35869). Put plainly: qHTS assay to identify small molecule that activate the aryl hydrocarbon receptor (AhR) signaling pathway (AID 743085).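 Note: HG2L7.5c1 human HepG2 liver cells with stably integrated DRE-driven firefly reporter; series mostly up to about 70 µM; nearly all actives have a fitted effect of over 15% in size.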 In short, it runs like this: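 HepG2 cells stably carrying a 20-DRE firefly luciferase reporter (HG2L7.5c1) treated with compound for 24 hr at 37C. Luciferase read by ONE-Glo luminescence, with CellTiter-Fluor viability read first.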

Test [2] is described as follows: qHTS assay to identify small molecule that activate the aryl hydrocarbon receptor (AhR) signaling pathway - cell viability counter screen (AID 743086). Note: series mostly up to about 70 µM; nearly all actives have a fitted effect of over 45% in size. In short, it runs like this: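 HepG2-AhR-luc (HG2L7.5c1) cells, 4000/well, treated 24 h at 37 C with compound; viability measured as CellTiter-Fluor fluorescence after 30 min in the same wells as the luciferase read.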

For test [3], the target named is Peroxisome proliferator-activated receptor gamma (Homo sapiens) (UniProt P37231). Briefly: qHTS assay to identify small molecule agonists of the peroxisome proliferator-activated receptor gamma (PPARg) signaling pathway (AID 743094; active = well fitted activation curve with a large enough effect in the signal ratio in the repeat runs, not every such curve was filed as active; the % refers to the signal ratio). In outline:
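Stably transfected HEK293H cells (GeneBLAzer PPARg UAS-bla) were incubated with test substances for 17 h at 37C after a 5 h pre-incubation; beta-lactamase activity was then detected by FRET substrate fluorescence.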
Background: Quantitative high-throughput screening tests each substance at several concentrations.

The target is the same in test [4]. Put plainly: qHTS assay to identify small molecule antagonists of the peroxisome proliferator-activated receptor gamma (PPARg) signaling pathway (AID 743191; calls by dose curve; note: series mostly up to about 63 µM; nearly all actives have a fitted effect of over 30% in size). In outline:
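GeneBLAzer PPARg UAS-bla HEK293H cells, 5 h post-plating, exposed to compounds 17 h at 37C. LiveBLAzer B/G FRET substrate added for 1 h at room temperature; beta-lactamase reporter read by fluorescence intensity.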

Test [5] is described as follows: qHTS assay to identify small molecule antagonists of the peroxisome proliferator-activated receptor gamma (PPARg) signaling pathway - cell viability counter screen (AID 743194). Note: nearly all actives have a fitted effect of over 55% in size. In short, it runs like this:
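Cytotoxicity counter screen in PPARg-bla HEK293H cells, same wells as reporter assay. Compounds plus 50 nM rosiglitazone (final) for 17 h at 37 C, then viability read by CellTiter-Glo luminescence.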

Test [6] is described as follows: qHTS assay for small molecule agonists of the antioxidant response element (ARE) signaling pathway (AID 743202; active = well fitted activation curve with a large enough effect in the signal ratio in the repeat runs, not every such curve was filed as active; the % refers to the signal ratio; note: potency is the fitted concentration of half-maximal effect). In short, it runs like this: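 Agonist mode reporter screen: HepG2 cells with ARE-controlled beta-lactamase are incubated with test compounds for 16 h at 37 C, and beta-lactamase activity is measured as fluorescence of cleaved B/G FRET substrate.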
The nature of test [7]: qHTS assay for small molecule agonists of the antioxidant response element (ARE) signaling pathway - cell viability counter screen (AID 743203; calls by dose curve; note: nearly all actives have a fitted effect of over 55% in size). In outline:
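Cells (ARE-bla HepG2, 2,000/well) receive DMSO-dissolved compounds after a 5 hrs rest. Plates incubate 16 hrs at 37C/5% CO2. CellTiter-Glo luminescence is then recorded after 30 min at room temperature.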

Test [8] in a line: qHTS assay for small molecule activators of the heat shock response signaling pathway (AID 743210; active = well fitted activation curve with a large enough effect in the signal ratio in the repeat runs, with a control signal flat, not every such curve was filed as active; the % refers to the signal ratio; note: series mostly up to about 63 µM). In outline: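 Quantitative high-throughput format using an engineered HeLa line in which heat shock response elements drive beta-lactamase; after 5 h with compound, cells received a B/G FRET substrate and fluorescence was read.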
A short description of test [9]: qHTS assay to identify small molecule agonists of the peroxisome proliferator-activated receptor delta (PPARd) signaling pathway - cell viability counter screen (AID 743211). Note: nearly all actives have a fitted effect of over 55% in size. In outline: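 PPARd-bla HEK293H cells (3000/well) were pre-incubated 5 h at 37 C, then exposed to compound for 17 h at 37 C. After 2 h with LiveBLAzer substrate, CellTiter-Glo was added to the same wells; luminescence read after 30 min at room temperature.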

Test [10] can be described thus: qHTS assay for small molecule activators of the heat shock response signaling pathway - cell viability counter screen (AID 743209). Note: nearly all actives have a fitted effect of over 50% in size. In outline: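 Quantitative HTS format, Tox21 10K library. HeLa cells carrying an HSE-driven beta-lactamase reporter were treated 5 h at 37 C, then assessed for viability by CellTiter-Glo luminescence.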

Results filed as inconclusive are left out. A number with no mark means an inactive call. Activity calls are given as the source filed them. Unless noted, calls come from the whole dose curve; as a rule, active = well fitted curve in the direction sought with a large enough effect in the repeat runs; inconclusive = weak or mixed curves; inactive = no such curve, though single readings can be large; an effect the other way counts as inactive or inconclusive.

Peroxisome proliferator-activated receptor gamma (Homo sapiens), sequence (P37231 whole entry, looked up): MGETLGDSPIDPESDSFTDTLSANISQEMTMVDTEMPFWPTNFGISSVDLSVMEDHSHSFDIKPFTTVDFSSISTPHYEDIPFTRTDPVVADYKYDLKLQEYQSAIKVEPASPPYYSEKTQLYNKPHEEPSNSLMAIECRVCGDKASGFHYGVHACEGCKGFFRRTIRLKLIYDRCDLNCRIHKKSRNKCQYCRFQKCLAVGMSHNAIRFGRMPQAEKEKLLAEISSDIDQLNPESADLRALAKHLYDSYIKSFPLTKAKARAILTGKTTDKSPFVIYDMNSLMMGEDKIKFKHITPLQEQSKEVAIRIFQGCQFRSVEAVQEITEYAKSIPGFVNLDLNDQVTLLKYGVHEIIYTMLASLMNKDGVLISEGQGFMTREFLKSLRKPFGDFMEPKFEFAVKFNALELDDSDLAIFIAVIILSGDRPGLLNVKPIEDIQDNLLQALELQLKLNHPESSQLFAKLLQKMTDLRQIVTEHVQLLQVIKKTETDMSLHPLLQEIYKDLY
Aryl hydrocarbon receptor (Homo sapiens), sequence (P35869 whole entry, looked up): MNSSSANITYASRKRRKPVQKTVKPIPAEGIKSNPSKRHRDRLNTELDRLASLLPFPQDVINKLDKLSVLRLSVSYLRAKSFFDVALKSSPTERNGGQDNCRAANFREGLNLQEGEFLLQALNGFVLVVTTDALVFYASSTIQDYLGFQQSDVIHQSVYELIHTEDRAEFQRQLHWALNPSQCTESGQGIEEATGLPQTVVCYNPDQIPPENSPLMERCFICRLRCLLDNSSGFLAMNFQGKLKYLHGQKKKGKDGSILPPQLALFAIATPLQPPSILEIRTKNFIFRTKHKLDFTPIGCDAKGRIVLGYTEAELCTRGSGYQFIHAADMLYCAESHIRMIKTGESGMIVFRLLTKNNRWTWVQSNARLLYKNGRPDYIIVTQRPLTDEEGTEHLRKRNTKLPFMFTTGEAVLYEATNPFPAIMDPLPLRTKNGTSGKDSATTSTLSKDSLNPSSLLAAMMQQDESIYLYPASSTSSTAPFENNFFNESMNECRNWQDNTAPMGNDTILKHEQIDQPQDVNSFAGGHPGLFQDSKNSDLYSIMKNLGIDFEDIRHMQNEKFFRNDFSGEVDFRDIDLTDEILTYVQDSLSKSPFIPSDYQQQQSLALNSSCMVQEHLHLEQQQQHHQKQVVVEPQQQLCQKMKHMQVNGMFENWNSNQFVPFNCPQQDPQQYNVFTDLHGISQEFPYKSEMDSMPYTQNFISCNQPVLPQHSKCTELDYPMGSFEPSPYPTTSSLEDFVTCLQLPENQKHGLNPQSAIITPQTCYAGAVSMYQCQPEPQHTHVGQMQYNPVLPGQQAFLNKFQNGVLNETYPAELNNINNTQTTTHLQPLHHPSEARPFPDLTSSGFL

With `CC(C)(C)C(=O)CCc1ccc(Cl)cc1`, the Potency result in test [1] and in test [6] was “inactive” in each case. Besides, the outcome in [2], in test [3], in [4], in [5], in [7] and in test [8] was inactive. Besides, the compound was classed as inactive in test [9].

For the compound `COC(=O)c1ccc(C(=O)O)cc1`, the Potency result in test [1], in test [6] and in [10] was “inactive” throughout. Moreover, the compound was called inactive in test [2], in [3], in [4], in test [5], in [7] and in test [8]. Moreover, the call in [9] was inactive.

Consider `COc1cc(C(=O)NC2CCCNC2)cc(OC)c1OC` (stereo not given), for which the Potency entry in test [1], in [6] and in test [10] was “inactive” throughout. Moreover, the outcome in test [2], in test [3], in [4], in test [5], in [7] and in test [8] was inactive. Moreover, the result in test [9] was inactive.

`CC12CCCC=C1C(=O)OC2=O` (stereo not given): the Potency entry in [1], in [6] and in [10] was “inactive” each time. For the same compound, the call in test [2], in [3], in [4], in [5], in [7] and in test [8] was inactive. The outcome in test [9] was inactive.

On to `N#Cc1ccccc1C#N`, for which the Potency result in test [1], in test [6] and in [10] was “inactive” in each case. Also, the result in [2], in [3], in [4], in test [5], in test [7] and in test [8] was inactive. Besides, the compound was called inactive in [9].

Take `CCOC(=O)CC`: the Potency result in test [1], in test [6] and in test [10] was “inactive” throughout. For the same compound, the compound was classed as inactive in test [2], in test [3], in [4], in test [5], in test [7] and in test [8]. Moreover, the compound was called inactive in test [9].

As for `Cc1ccc(S(=O)(=O)NC(=O)NN2CC3CCCC3C2)cc1` (stereo not given), the Potency entry in test [1], in test [6] and in test [10] was “inactive” each time. Further, the result in test [2], in test [3], in test [4], in [5], in test [7] and in test [8] was inactive. Also, the compound was classed as inactive in test [9].

Consider `CCCC(=O)CC`, for which the Potency result in test [1], in [6] and in test [10] was “inactive” each time. For the same compound, the outcome in test [2], in test [3], in [4], in [5], in test [7] and in test [9] was inactive.

For the compound `CSC(=O)c1cccc2nnsc12`, the Potency entry in test [1], in test [6] and in [10] was “inactive” throughout. In addition, the outcome in test [2], in [3], in test [4], in [5], in test [7] and in test [8] was inactive. The call in test [9] was inactive.

Take `O=C(O)CCC(=O)Nc1ccc(S(=O)(=O)Nc2nccs2)cc1`: the Potency entry in test [1], in test [6] and in [10] was “inactive” in each case. For the same compound, the result in test [2], in [3], in [4], in test [5], in test [7] and in [8] was inactive. Moreover, in test [9], the compound was called inactive.

As for `CN1C(CCl)Nc2cc(Cl)c(S(N)(=O)=O)cc2S1(=O)=O` (stereo not given), the Potency result in test [1] and in [10] was “inactive” each time. For the same compound, the result in test [2], in [3], in test [4], in test [5], in [7] and in test [8] was inactive. Besides, the compound was classed as inactive in test [9]. In addition, in [6], the Potency is 26.6 µM (active).

`C=CC(C)(CCC=C(C)C)OC(=O)C(C)C` (stereo not given): the Potency entry in test [1], in test [6] and in test [10] was “inactive” throughout. For the same compound, the compound was called inactive in test [2], in test [3], in [4], in [5], in test [7] and in test [8]. Besides, in [9], the compound was classed as inactive.

`BrCCOc1ccccc1`: the Potency entry in test [1], in test [6] and in [10] was “inactive” throughout. Moreover, the outcome in [2], in test [3], in test [4], in test [5], in [7] and in [9] was inactive.

Consider `CC/C=C\CCOC(=O)c1ccccc1`, for which the Potency result in test [1], in test [6] and in test [10] was “inactive” each time. The outcome in [2], in test [3], in test [4], in [5], in test [7] and in [8] was inactive. Besides, the call in [9] was inactive.

Consider `O=S(=O)(O)CC(O)CCl` (stereo not given), for which the Potency entry in [1], in test [6] and in test [10] was “inactive” in each case. The compound was classed as inactive in [2], in test [3], in test [4], in test [5], in test [7] and in test [8]. For the same compound, the call in test [9] was inactive.

With `CC(C)OC(=O)C(C(=O)OC(C)C)=C1SC=CS1`, the Potency entry in test [1] and in test [10] was “inactive” each time. Further, the compound was called inactive in test [2], in [3], in test [4], in [5], in test [7] and in test [9].

`CCCCN(CCCC)CCCCCCN(CCCC)CCCC`: the Potency entry in test [1], in [6] and in test [10] was “inactive” throughout. Also, the compound was classed as inactive in test [2], in [3], in test [4], in test [7], in test [8] and in [9].

For the compound `CC[C@@]1(c2ccccc2)NC(=O)N(C)C1=O`, the Potency entry in [1], in test [6] and in test [10] was “inactive” throughout. The outcome in test [2], in test [3], in [4], in test [5], in test [8] and in test [9] was inactive.

For the compound `O=c1[nH]c(=O)c2cn[nH]c2[nH]1`, the Potency entry in test [1], in [6] and in test [10] was “inactive” each time. The result in test [2], in test [3], in test [4], in test [7], in test [8] and in [9] was inactive.

For `Cc1cc(O)c(Cl)cc1C`, the Potency entry in [1], in [6] and in test [10] was “inactive” throughout. Further, the result in [2], in [3], in test [4], in test [7], in test [8] and in [9] was inactive.

As for `Nc1ccc(C(=O)NCC(=O)O)cc1`, the Potency result in [1], in test [6] and in [10] was “inactive” throughout. Also, the compound was classed as inactive in [2], in [3], in test [4], in test [7], in [8] and in test [9].

`Cc1cc(C)c(N)c(Cl)c1`: the Potency result in test [1], in test [6] and in test [10] was “inactive” throughout. Besides, the call in test [2], in test [3], in [4], in [7], in test [8] and in test [9] was inactive.

Consider `N=C(N)S(=O)O`, for which the Potency result in test [1], in test [6] and in [10] was “inactive” in each case. The outcome in test [2], in test [3], in test [4], in test [7], in test [8] and in test [9] was inactive.

As to `CCOC(=O)COc1ccc2c(C)c(CCN(CC)CC)c(=O)oc2c1Cl`, the Potency entry in test [1] and in [6] was “inactive” each time. The call in test [2], in [3], in test [4], in test [5], in [7] and in [9] was inactive.

As for `O=C[C@@H](O)[C@H](O)[C@H](O)CO`, the Potency entry in test [1], in test [6] and in [10] was “inactive” each time. The call in test [2], in test [3], in [5], in [7], in test [8] and in test [9] was inactive.
